{
  "source": "PubChem BioAssay AID686978",
  "about": "(National Center for Advancing Translational Sciences (NCATS), 2013)",
  "note": "Out of some 420,000 compounds screened, about 64,000 (15%) were called active. Inconclusive results (about 27%) are left out. These entries were drawn from the full list. A number with no mark means an inactive call. The call rests on the fitted dose curve; in most records, active means well fitted inhibition curve with a large enough effect; inconclusive means small, poorly fitted or top-dose-only effect; inactive means flat fitted curve, though single readings scatter. On the % scale 0 is the no-effect control and ±100 the full control effect; potency means the concentration at half of the fitted maximal effect.",
  "data": [
    {"assay": "qHTS for Inhibitors of human tyrosyl-DNA phosphodiesterase 1 (TDP1): qHTS in cells in absence of CPT; further: nearly all actives have a fitted effect of over 55% in size", "settings": "DT40 Tdp1-/- hTDP1 cells, no CPT, ATP luminescence, 48 h; activity change, negative = growth inhibition: at 46.2 µM (top of the series)", "summary_of_the_method": "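Chicken DT40 Tdp1-/- cells complemented with human TDP1, screened without camptothecin (DMSO vehicle only), 400 cells/well. Compounds pin-transferred, cells incubated at 37 °C for at least 48 hr. Growth read as ATP-dependent luminescence (CellTiter-Glo, 30 min at RT).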", "units": {"activity change, negative = growth inhibition": "%"}, "values": [
      {"smiles": "Fc1ccc(CNCc2ccc(Br)cc2)cc1", "activity change, negative = growth inhibition": -29.2},
      {"smiles": "COc1ccc(CCNC(=O)CCNS(=O)(=O)c2cc(Br)cnc2N)cc1OC", "activity change, negative = growth inhibition": -3.66},
      {"smiles": "COc1cc(NC(=O)N2CCOCC2)cc(OC)c1", "activity change, negative = growth inhibition": 5.47},
      {"smiles": "Cc1cccc([C@@H]2[C@@H]3C(=O)N(C)C(=O)[C@@H]3[C@@H]3C(=O)Nc4ccccc4C(=O)N23)c1", "activity change, negative = growth inhibition": -7.16},
      {"smiles": "CCOc1cccc(-c2nnc(SCC(=O)NC3CC3)n2C)c1", "activity change, negative = growth inhibition": 16.9},
      {"smiles": "C=CCc1ccc(OCC(O)CN2CCN(Cc3ccccc3)CC2)c(OC)c1", "note": "(stereo unspecified)", "activity change, negative = growth inhibition": -1.24},
      {"smiles": "COc1cc(C=NNC(=O)c2cccnc2)ccc1OC(=O)c1ccccc1F", "activity change, negative = growth inhibition": 9.33},
      {"smiles": "COC(=O)[C@]1(CC(C)C)N[C@H](c2ccc(SC3CCCCC3)cc2)[C@@H]2C(=O)N(C)C(=O)[C@@H]21", "Potency": "23.1 µM (active)"},
      {"smiles": "Cc1cc2c(=O)n(CC(=O)NCC(=O)Nc3ccc(C(C)C)cc3)cnc2s1", "activity change, negative = growth inhibition": 11.4},
      {"smiles": "O=C(Nc1cccc(OCC(=O)N2CCOCC2)c1)C1CCCCC1", "activity change, negative = growth inhibition": -2.37},
      {"smiles": "Clc1ccc(-c2nnc(SCc3nc4ccccc4s3)o2)cc1", "activity change, negative = growth inhibition": 1.63},
      {"smiles": "CC(NC(=O)c1cccc(S(=O)(=O)N2CCc3ccccc3C2)c1)c1ccco1", "note": "(stereo unspecified)", "activity change, negative = growth inhibition": -22.5},
      {"smiles": "CCn1c(SCC(=O)NC2CC2)nnc1-c1ccccc1OC", "activity change, negative = growth inhibition": 23.2},
      {"smiles": "O=C(c1ccc2c(c1)N(Cc1ccccc1)C(=O)c1ccccc1S2(=O)=O)N1CCC(Cc2ccccc2)CC1", "Potency": "5.8 µM (active)"},
      {"smiles": "CN(C)/C=C(/C(=O)c1ccccc1)S(=O)(=O)c1ccc(Cl)cc1", "activity change, negative = growth inhibition": -0.434},
      {"smiles": "O=S(=O)(c1ccc(Br)c2ccccc12)N1CCOCC1", "activity change, negative = growth inhibition": -4.4},
      {"smiles": "Cc1cccc(-c2cnc(C(O)c3cc(C)cc(C)c3)[nH]2)c1", "note": "(stereo unspecified)", "activity change, negative = growth inhibition": -21.6},
      {"smiles": "COc1ccccc1C(=O)c1ccccc1C(=O)c1ccccc1", "Potency": "18.4 µM (active)"},
      {"smiles": "COc1ccc(-c2nc3cnccn3c2NC2CCCCC2)cc1-c1cccc(Cl)c1", "Potency": "25.9 µM (active)"},
      {"smiles": "O=C(Nc1ccc(-c2cscn2)cc1)C1CCCN(Cc2ccc(CO)o2)C1", "note": "(stereo unspecified)", "activity change, negative = growth inhibition": -0.798},
      {"smiles": "CC(=O)Nc1cccc(C(=O)OCC(=O)NCc2cc(C)c(O)c(C)c2)c1", "activity change, negative = growth inhibition": 6.94},
      {"smiles": "CC(C)CNS(=O)(=O)c1ccc(C(=O)Nc2ccc3c(c2)OCO3)cc1", "activity change, negative = growth inhibition": -21.9},
      {"smiles": "COc1cccc2sc(NNC(=O)c3nc4ccccc4s3)nc12", "Potency": "6.51 µM (active)"},
      {"smiles": "COc1ccc(C(=O)NCc2ccc(Cl)cc2)cc1S(=O)(=O)N1CCCC1", "activity change, negative = growth inhibition": -9.45},
      {"smiles": "Cc1ccc(S(=O)(=O)N(NC2=NS(=O)(=O)c3ccccc32)C(=O)c2ccccc2)cc1", "activity change, negative = growth inhibition": -14.8},
      {"smiles": "COc1cccc(N2CCN(C(=O)C3CCCN(S(=O)(=O)c4cnc[nH]4)C3)CC2)c1", "note": "(stereo unspecified)", "activity change, negative = growth inhibition": -25},
      {"smiles": "Cc1ccc(-c2csc(SCC(=O)Nc3cc(C)on3)n2)cc1", "activity change, negative = growth inhibition": -27.8},
      {"smiles": "CCOC(=O)c1oc2ccccc2c1NC(=O)c1cccs1", "activity change, negative = growth inhibition": 2.22},
      {"smiles": "O=P(O)(O)C(O)c1ccc2ccccc2c1", "note": "(stereo unspecified)", "activity change, negative = growth inhibition": 8.08},
      {"smiles": "COc1ccc(N2C(=O)C3CCCN3C2c2cc(OC)c(OC)cc2OC)cc1", "note": "(stereo unspecified)", "activity change, negative = growth inhibition": -20.9},
      {"smiles": "CC1Cc2ccccc2N1S(=O)(=O)c1c(N)n(C)c(=O)n(C)c1=O", "note": "(stereo unspecified)", "activity change, negative = growth inhibition": 0.0607},
      {"smiles": "COc1ccc(S(=O)(=O)Nc2ccccc2C(=O)N2CCCC2)cc1C", "activity change, negative = growth inhibition": -15.9},
      {"smiles": "CC(=O)Nc1ccc(CN2CCC(Oc3ccc(C(=O)N4CCCC4)cc3)CC2)cc1", "activity change, negative = growth inhibition": -2.76},
      {"smiles": "Cc1cc(C)n(CCC(=O)N2CCN(S(=O)(=O)c3ccc(C)c(C)c3)CC2)n1", "activity change, negative = growth inhibition": 10.6},
      {"smiles": "CC(=O)Nc1ccc(NC(=O)COc2ncnc3ccccc23)cc1", "activity change, negative = growth inhibition": -12.7},
      {"smiles": "O=S(=O)(Cc1ccc(Cl)cc1Cl)c1ccc(Cl)cc1", "Potency": "1.03 µM (active)"},
      {"smiles": "Cc1ccccc1CNC(=O)C1CCCN(S(=O)(=O)N(C)c2ccc(F)cc2)C1", "note": "(stereo unspecified)", "Potency": "18.4 µM (active)"},
      {"smiles": "O=c1c(-c2cc(F)cc(F)c2)nc2cnc(Oc3ccccc3)nc2n1C[C@H]1CCCO1", "activity change, negative = growth inhibition": -3.79},
      {"smiles": "COc1cc(/C=C2\\CCCc3c2nc2ccccc2c3C(=O)O)cc(Cl)c1O", "activity change, negative = growth inhibition": 10.6},
      {"smiles": "Cc1ccc(S(=O)(=O)N(C)CC(=O)OCC(=O)Nc2ccccc2)cc1", "activity change, negative = growth inhibition": 35.2},
      {"smiles": "Cn1c(=O)n(C)c2cc(/C=N/NC(=O)c3cccc(Br)c3)ccc21", "activity change, negative = growth inhibition": -24.1},
      {"smiles": "Cc1ccc([C@@H]2CC(=O)[C@@H]3CN(S(=O)(=O)c4ccc(C)cc4)[C@H](c4ccccc4F)C[C@@H]3N2S(=O)(=O)c2ccc(Cl)cc2)cc1", "activity change, negative = growth inhibition": -6.21},
      {"smiles": "CCOc1ccc(C(CC(=O)O)NC(=O)C23CC4CC(CC(C4)C2)C3)cc1OC", "note": "(stereo unspecified)", "activity change, negative = growth inhibition": -12.7},
      {"smiles": "COc1ccc(Nc2cc(Sc3ccc(OC)cc3)ncn2)cc1", "Potency": "16.4 µM (active)"},
      {"smiles": "COc1cccc(CNC(=O)CCCC(=O)Nc2cccc([N+](=O)[O-])c2)c1", "activity change, negative = growth inhibition": -1.7},
      {"smiles": "Cc1nnc(NC(=O)/C=C/c2ccco2)s1", "activity change, negative = growth inhibition": -3.69},
      {"smiles": "CC(=O)N/C(=C\\c1ccc(F)cc1)C(=O)NC(Cc1ccccc1)C(=O)O", "note": "(stereo unspecified)", "activity change, negative = growth inhibition": 8.07},
      {"smiles": "CCC(=O)N1CCc2cc(Br)c(S(=O)(=O)NCCN3CCCCC3CC)cc21", "note": "(stereo unspecified)", "activity change, negative = growth inhibition": 6.25},
      {"smiles": "COc1cc(C2OC(c3cc(OC)c(OC)c(OC)c3)C(C)C2C)cc(OC)c1OC", "note": "(stereo unspecified)", "Potency": "18.4 µM (active)"},
      {"smiles": "Cc1ccc(NC(=O)Nc2cc(-c3ccccc3)nn2C)cc1Cl", "Potency": "20.6 µM (active)"},
      {"smiles": "CCOc1ccc(/C=N/Nc2nncc(-c3ccccc3)n2)cc1OC", "Potency": "14.6 µM (active)"},
      {"smiles": "COC(=O)CCSc1nccn1Cc1ccccc1", "activity change, negative = growth inhibition": 3.41},
      {"smiles": "COc1cccc(/C(C)=N/Nc2ncc(Cl)cc2Cl)c1", "activity change, negative = growth inhibition": -17.6},
      {"smiles": "Cc1cccc(NC(=O)CSc2nc3c(c(=O)[nH]2)CCCC3)c1C", "activity change, negative = growth inhibition": -8.26},
      {"smiles": "CC(C)NC(=O)C(=O)NCCN1CCN(S(=O)(=O)c2ccc(Cl)cc2)CC1", "activity change, negative = growth inhibition": -1.35},
      {"smiles": "Cc1cccc(Cc2c(C)nc3nc(SCc4ccccc4Cl)nn3c2C)c1", "Potency": "20.6 µM (active)"},
      {"smiles": "Cc1ccc(NC(=O)NC(=O)CSc2nnc(-c3ccc(OC(F)F)cc3)n2N)c(C)c1", "activity change, negative = growth inhibition": 11.1},
      {"smiles": "CNC(=S)N/N=C/c1cn(Cc2ccc(C)cc2)c2ccccc12", "Potency": "18.4 µM (active)"},
      {"smiles": "CN(C(=O)c1ccc(NC(=O)Cc2cccc(NC(=O)C3CCN(C(=O)c4ccccc4)CC3)c2)cc1)C1CC1", "activity change, negative = growth inhibition": 1.83},
      {"smiles": "O=C(NNC(=O)c1cc(S(=O)(=O)N2CCCCC2)ccc1Cl)c1ccccc1O", "Potency": "20.6 µM (active)"},
      {"smiles": "COc1cccc(NC(=O)CN(C)C(=O)c2cc(C3CC3)nn2-c2ccccc2)c1", "activity change, negative = growth inhibition": -5.3},
      {"smiles": "COc1cc(/C=C(\\C#N)C(=O)Nc2ccc3ccccc3c2)c([N+](=O)[O-])cc1OC", "activity change, negative = growth inhibition": -10.2},
      {"smiles": "CN(CC(=O)NCc1ccc2c(c1)OCO2)CC(=O)Nc1ccc(F)c(F)c1F", "activity change, negative = growth inhibition": 1.96},
      {"smiles": "Oc1c(C(c2cccs2)N2CCN(c3ccc(F)cc3)CC2)sc2ncnn12", "note": "(stereo unspecified)", "activity change, negative = growth inhibition": -10.6},
      {"smiles": "Cn1cc(CN2CCC(C(O)CCc3ccccc3)CC2)c(-c2ccccc2F)n1", "note": "(stereo unspecified)", "activity change, negative = growth inhibition": -15.1},
      {"smiles": "O=C1c2ccccc2C(Nc2ccc3c(c2)OCCO3)N1Cc1ccco1", "note": "(stereo unspecified)", "Potency": "14.6 µM (active)"}
    ]}
  ]
}
